Results: the supplement of paper PMC8975748
Where a name gives a salt, the structure may show the parent alone.

tested on: Saccharomyces cerevisiae BY4741 SeMeCo community; test: z-score of subpopulation abundance vs DMSO median, subpopulation auxotrophic for HM; higher = larger share of this subpopulation than in DMSO controls; details: 10 µM; 24 h; SM minimal medium; subpopulation (auxotrophy): HM
Outline: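 A Saccharomyces cerevisiae BY4741 community carried four plasmids, each restoring one auxotrophy and encoding a distinct fluorescent protein. It was pre-grown overnight to OD600 1.0, diluted to 0.3, and 70 µl was added to 384-well plates acoustically predosed with library drugs (10 µM final), then grown 24 h in minimal SM medium. Cells were paraformaldehyde-fixed and imaged by automated confocal microscopy, with single-auxotroph fluorescent strains setting thresholds and autofluorescence correction. Each subpopulation's abundance was scored as a z-score against the vehicle-well median.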

SMILES | z-score of subpopulation abundance
OCc1ccccc1O[C@@H]1O[C@H](CO)[C@@H](O)[C@H](O)[C@H]1O [Salicin] | -0.68
CCCCCOc1ccc(-c2ccc(-c3ccc(C(=O)N[C@H]4C[C@@H](O)[C@@H](O)NC(=O)[C@@H]5[C@@H](O)[C@@H](C)CN5C(=O)[C@H]([C@@H](C)O)NC(=O)[C@H]([C@H](O)[C@@H](O)c5ccc(O)cc5)NC(=O)[C@@H]5C[C@@H](O)CN5C(=O)[C@H]([C@@H](C)O)NC4=O)cc3)cc2)cc1 | 0.97
COc1cc2c(cc1OC)[C@@H]1Cc3ccc(OC)c(OC)c3CN1CC2 [Rotundine] | -0.02
C[C@H](NCc1ccc(OCc2cccc(F)c2)cc1)C(N)=O [Safinamide] | 0.41
CC1(C)S[C@@H]2[C@H](NC(=O)COc3ccccc3)C(=O)N2[C@H]1C(=O)O [Penicillin V potassium salt] | 0.44
CC[C@H]1OC(=O)C[C@@H](O)[C@H](C)[C@@H](O[C@@H]2O[C@H](C)[C@@H](O[C@H]3C[C@@](C)(O)[C@@H](O)[C@H](C)O3)[C@H](N(C)C)[C@H]2O)[C@@H](CC=O)C[C@@H](C)C(=O)/C=C/C(C)=C/[C@@H]1CO[C@@H]1O[C@H](C)[C@@H](O)[C@@H](OC)[C@H]1OC [Tylosin] | 0.74
C[N+]1(C)[C@@H]2C[C@@H](OC(=O)C(O)(c3cccs3)c3cccs3)C[C@H]1[C@@H]1O[C@@H]12 [Tiotropium Bromide hydrate] | -0.06
CN(C)CCc1c[nH]c2ccc(CS(=O)(=O)N3CCCC3)cc12 [Almotriptan Malate] | -1.15
CCN(CC)CCOCCOC(=O)C1(c2ccccc2)CCCC1 [Pentoxyverine Citrate] | -0.96
Cc1cccc(C)c1NC(=O)C1CCCCN1C (configuration not stated) [Mepivacaine] | -0.49
CC1=C(CC(=O)O)c2cc(F)ccc2/C1=C\c1ccc([S+](C)[O-])cc1 (configuration not stated) [Sulindac] | 0.57
C#C[C@]1(O)CC[C@H]2[C@@H]3CCC4=CCCC[C@@H]4[C@H]3CC[C@@]21C [Lynestrenol] | -0.19
CN(C)CCCN1c2ccccc2Sc2ccc(Cl)cc21 [Chlorpromazine HCl] | 0.19
NC(=O)N1c2ccccc2C=Cc2ccccc21 [Carbamazepine] | -0.61
CC(=O)OCC(CCn1cnc2cnc(N)nc21)COC(C)=O [Famciclovir] | 0.41
C[C@@H]1CC(=O)NN=C1c1ccc(NN=C(C#N)C#N)cc1 [Levosimendan] | 0.22
N[C@@H](CCC(=O)O)C(=O)O [(S)-Glutamic acid] | -0.08
c1cnc2cc3c(cc2n1)[C@@H]1CNC[C@H]3C1 [Varenicline Tartrate] | -0.22
NC[C@@H]1O[C@H](O[C@H]2[C@@H](O)[C@H](O[C@@H]3[C@@H](O)[C@H](N)C[C@H](N)[C@H]3O[C@H]3O[C@H](CN)[C@@H](O)[C@H](O)[C@H]3N)O[C@@H]2CO)[C@H](N)[C@@H](O)[C@@H]1O [Neomycin sulfate] | -1.14

SMILES | z-score of subpopulation abundance
C#CCC(Cc1cnc2nc(N)nc(N)c2n1)c1ccc(C(=O)N[C@@H](CCC(=O)O)C(=O)O)cc1 (some centres not stated) [Pralatrexate] | 5.98
CCCCCCCCCCCCCCCC[N+](C)(C)C [Cetrimonium Bromide (CTAB)] | 10.1
C#C[C@]1(O)CC[C@H]2[C@@H]3CCC4=CCCC[C@@H]4[C@H]3C(=C)C[C@@]21CC [Desogestrel] | -0.05
C=CC[N+]1([C@H]2C[C@H]3[C@@H]4CC[C@H]5C[C@H](O)[C@@H](N6CCOCC6)C[C@]5(C)[C@H]4CC[C@]3(C)[C@H]2OC(C)=O)CCCC1 [Rocuronium Bromide] | -0.59
N#CC(c1ccc(Cl)cc1)c1c(Cl)cc(-n2ncc(=O)[nH]c2=O)cc1Cl (configuration not stated) [Diclazuril] | -0.31
COCCCN1CCC(NC(=O)c2cc(Cl)c(N)c3c2OCC3)CC1 [Prucalopride] | 0.24
CN(C/C=C/C#CC(C)(C)C)Cc1cccc2ccccc12 [Terbinafine HCl] | -0.78
CC1(C)[C@H](C(=O)O)N2C(=O)C[C@H]2S1(=O)=O [Sulbactam sodium] | 0.23
CC/C(=C(\c1ccccc1)c1ccc(OCCN(C)C)cc1)c1ccccc1 [Tamoxifen] | 0.93
COC(=O)C1=C(C)NC(C)=C(C(=O)OCCN2CCN(C(c3ccccc3)c3ccccc3)CC2)C1c1cccc([N+](=O)[O-])c1 (configuration not stated) [Manidipine 2HCl] | 2.87
CCC(C)(Oc1ccc(C2(c3ccc(OC(C)(CC)C(=O)O)cc3)CCCCC2)cc1)C(=O)O (configuration not stated) [Clinofibrate] | -0.03
O=C1CCc2ccc(OCCCCN3CCN(c4cccc(Cl)c4Cl)CC3)cc2N1 [Aripiprazole] | 0.47
CCC(=O)Oc1ccc2c(c1)CCC1C2CCC2(C)C(OC(=O)CC)CCC12 (stereo not drawn) [Estradiol dipropionate(17-Beta-Estradiol-3,17-Dipropionate)] | -0.18
O=C(O)C[C@H](O)C[C@H](O)/C=C/c1c(C2CC2)nc2ccccc2c1-c1ccc(F)cc1 [Pitavastatin Calcium] | 4.05
CN(C)CCN1C(=O)c2cccc3cc(N)cc(c23)C1=O [Amonafide] | -0.01
CO/N=C(\C(=O)N[C@@H]1C(=O)N2C(C(=O)O)=C(Cn3ccc(=N)n3CCO)CS[C@H]12)c1csc(N)n1 [Cefoselis Sulfate] | -0.32
OC(CCN1CCCCC1)(c1ccccc1)C1CCCCC1 (configuration not stated) [Trihexyphenidyl hydrochloride] | -0.75
C[C@H](NCc1ccc(OCc2cccc(F)c2)cc1)C(N)=O [Safinamide Mesylate] | 1.04
